Data taken from PubChem BioAssay (NCI).
Several values for one entry are separate records, joined by “and”; a condition that tells them apart may be missing. Identical values can stand only once. The panel holds about 83,000 compounds, 20% with a hit somewhere; the sample as a whole holds those more often.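 The test compound was applied at a single concentration to cells in 96-well plates for 48 hours, and percent growth was recorded.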 Activity calls are given as the source filed them. The calls were made as follows: active = growth percent below 10; inactive = the rest.

Tests used:
Assay in all cases: NCI-60 one-dose screen, 48 h (100 = growth as untreated, 0 = no growth, -100 = all killed)
[1] = tested on: EKVX NSCLC; conditions: 10 µM
[2] = tested on: SN12C renal; conditions: 10 µM
[3] = tested on: UO-31 renal; conditions: 10 µM
[4] = tested on: TK-10 renal
[5] = tested on: ACHN renal; conditions: 10 µM
[6] = tested on: CAKI-1 renal; conditions: 10 µM
[7] = tested on: A498 renal; conditions: 10 µM
[8] = tested on: CCRF-CEM leukemia; conditions: 10 µM
[9] = tested on: MOLT-4 leukemia; conditions: 10 µM
[10] = tested on: SR leukemia; conditions: 10 µM
[11] = tested on: RPMI-8226 leukemia; conditions: 10 µM
[12] = tested on: OVCAR-8 ovarian; conditions: 10 µM
[13] = tested on: OVCAR-5 ovarian; conditions: 10 µM
[14] = tested on: OVCAR-4 ovarian; conditions: 10 µM
[15] = tested on: SK-OV-3 ovarian; conditions: 10 µM
[16] = tested on: IGROV1 ovarian; conditions: 10 µM
[17] = tested on: HS 578T breast; conditions: 10 µM
[18] = tested on: HL-60(TB) leukemia; conditions: 10 µM
[19] = tested on: SK-MEL-2 melanoma; conditions: 10 µM
[20] = tested on: OVCAR-3 ovarian; conditions: 10 µM

Measured: growth

O=C(CCl)Nc1ccc(Cl)cc1
inactive: [1] 101% | [2] 35.8% | [3] 79.7% | [4]; 10 µM unless noted 66.7% | [5] 62.4% | [7] 113% | [8] 26.3% | [9] 32.8% | [10] 29.6% | [11] 60.4% | [12] 53.3% | [13] 53.5% | [14] 17.6% | [15] 85.8%
active: [6] -7.72% | [16] -4.08%

COc1cc([N+](=O)[O-])c2ncccc2c1[N+](=O)[O-]
inactive: [1] 102% | [2] 71.4% | [3] 41% | [4]; 10 µM unless noted 27.1% | [5] 56.1% | [6] 24.8% | [7] 122% | [8] 22.9% | [9] 26% | [10] 25.7% | [11] 45.8% | [12] 69.8% | [13] 124% | [14] 47.5% | [15] 91.5% | [16] 23.1% | [17] 79.4%

Cc1cc(C(C)(C)c2ccc(O)c(C)c2)ccc1O
inactive: [1] 85.2% | [2] 89.9% | [3] 79% | [4]; 10 µM unless noted 98.9% | [5] 88.7% | [6] 84.7% | [7] 102% | [18] 71.4% | [8] 127% | [9] 78.9% | [11] 93.6% | [12] 81.8% | [13] 88.1% | [14] 83.9% | [15] 102% | [16] 106% | [17] 89.2%

NC(=O)c1cc([N+](=O)[O-])c(Cl)c([N+](=O)[O-])c1
active: [9] -13.3% | [11] -10.4%
inactive: [19] 154% | [1] 98.3% | [2] 100% | [4]; 10 µM unless noted 84.1% | [5] 92.7% | [6] 87.6% | [18] 20.1% | [12] 85.1% | [13] 111% | [14] 71.8% | [15] 104% | [16] 102% | [17] 106%

NNc1ccccc1
inactive: [1] 89.6% | [2] 97.3% | [3] 64% | [5] 64.5% | [6] 65.4% | [7] 97.5% | [8] 42.7% | [9] 73.1% | [12] 100% | [13] 90.2% | [14] 102% | [15] 99.6% | [16] 88.4% | [20] 97.7% | [17] 109%

CCOP(=O)(OCC)C(O)c1ccccc1Cl (stereo not drawn)
inactive: [19] 93% | [2] 106% | [3] 90.5% | [5] 96.8% | [6] 101% | [7] 103% | [8] 93.9% | [9] 97.8% | [11] 102% | [12] 100% | [13] 87.2% | [14] 106% | [15] 96.5% | [16] 93.5% | [17] 106%

COC12c3c(C)cc(O)c4c(=O)occ(c34)C(=O)C1C13COC(=O)c4c(O)cc(C)c(c41)C(=O)C2C3OC(C)=O (stereo not drawn)
inactive: [19] 81.5% | [2] 102% | [3] 91.5% | [5] 100% | [6] 156% | [7] 114% | [9] 102% | [10] 92.4% | [11] 90.6% | [12] 105% | [13] 91.4% | [14] 100% | [15] 93.4% | [17] 112%

O=[P+](O)c1ccccc1
inactive: [19] 109% | [1] 115% | [2] 104% | [5] 102% | [6] 103% | [7] 104% | [9] 107% | [10] 102% | [11] 98.6% | [12] 99.9% | [13] 108% | [14] 114% | [15] 101% | [16] 115% | [17] 106%

Cc1ccc(NC(=O)CBr)cc1
inactive: [19] 110% | [2] 95.7% | [3] 86.1% | [5] 108% | [6] 104% | [7] 99.3% | [8] 23.8% | [9] 98.4% | [11] 102% | [13] 109% | [14] 102% | [15] 86.1% | [20] 112% | [17] 107%

COC1CC2C=C(C)/C=C/C=C/C(=O)NC(c3ccccc3)C/C=C/CCC(O)CC(=O)C2=C1O (stereo not drawn)
active: [19] -89.8% | [2] -84.9% | [3] -95.7% | [5] -93.3% | [6] -88% | [7] -87.7% | [9] -59.5% | [11] -40.8% | [12] -69.1% | [13] -95.6% | [14] -78.4% | [15] -91.4% | [16] -90.2% | [20] -83.9% | [17] -51.4%

CC1CCC2(OC1)OC1C(O)C3C4CCC5CC(OC6OC(CO)C(OC7OC(CO)C(O)C(OC8OCC(O)C(O)C8O)C7OC7OC(CO)C(O)C(OC8OC(CO)C(O)C(O)C8O)C7O)C(O)C6O)C(O)CC5(C)C4CCC3(C)C1C2C (stereo not drawn)
inactive: [9] 28.8%
active: [19] 8.3% | [1] -17.2% | [2] -26.9% | [3] -96.8% | [5] 1.57% | [6] -63% | [11] -47.1% | [13] -62.6% | [14] -66.7% | [15] -35.8% | [16] -47.7% | [20] -83.1%

Cc1ccc(C(=O)C2C(c3ccccc3)N2C2CCCCC2)cc1 (stereo not drawn)
inactive: [19] 101% and 98.3% | [2] 107% and 100% | [3] 92.8% and 73.4% | [5] 113% and 97.9% | [6] 107% and 94.3% | [7] 105% and 89% | [18] 98.3% and 94.8% | [9] 94.9% and 93.3% | [10] 94.4% and 97.4% | [11] 78.5% and 94.1% | [12] 103% and 101% | [13] 97.4% and 95.9% | [14] 98.4% and 87.2% | [15] 102% and 96.2% | [16] 119% and 92.4% | [20] 114% and 108% | [17] 102% and 97.1%

Oc1c(I)cc(I)cc1I
inactive: [19] 101% | [1] 108% | [2] 97.2% | [4]; 10 µM unless noted 103% | [5] 103% | [6] 109% | [7] 97.9% | [18] 105% | [9] 98.9% | [10] 101% | [11] 94% | [12] 101% | [13] 98.6% | [14] 104% | [15] 109% | [16] 112% | [20] 124% | [17] 119%

[Cl][Sn]([c]1ccccc1)([c]1ccccc1)[c]1ccccc1
active: [19] -62.9% | [2] -28.9% | [3] -87.9% | [5] -89.2% | [6] -87.8% | [7] -91% | [18] -25.3% | [8] -46% | [9] -7.21% | [10] -21% | [11] -28% | [12] -74.5% | [13] -84.1% | [14] -88.9% | [15] -97.3% | [16] -76.8% | [17] 0.581%

COc1cc2c(c(OC)c1OC)-c1ccc(O)c(=O)cc1[C@@H](NC(C)=O)CC2
inactive: [19] 47.9% | [2] 60% | [3] 53.3% | [4]; 10 µM 64.4% | [4]; 100 µM 12.6% | [5] 61.2% | [6] 26.6% | [7] 63.7% | [18] 36% | [9] 46.6% | [10] 30.1% | [11] 40.9% | [12] 36.7% | [13] 70.1% | [14] 46.5% | [15] 66.9% | [16] 51.9%

COc1cc(/C=C/[N+](=O)[O-])cc(Br)c1OC
inactive: [1] 103% | [2] 28.7% | [5] 60.7% | [6] 61.3% | [9] 10% | [12] 31.2% | [13] 65.4% | [14] 60.3% | [15] 94.7%
active: [3] -1.36% | [4]; 10 µM unless noted -38.1% | [10] -5.8% | [11] -15.7% | [16] 1.74%

O=C1C=Cc2ccccc2C1=O
inactive: [19] 55.3% | [1] 82.6% | [2] 92.1% | [3] 50.3% | [5] 46.5% | [6] 86.2% | [7] 91.3% | [9] 95.2% | [11] 93.6% | [12] 87.9% | [13] 120% | [15] 71.9% | [16] 77.7% | [17] 90.9%

COc1ccc(/C=C(\C)[N+](=O)[O-])cc1OC
inactive: [19] 21.4% | [2] 39.9% | [7] 111% | [13] 67.8% | [14] 17.2% | [15] 104% | [17] 65.7%
active: [3] -83% | [5] -59.9% | [6] -84.4% | [9] -25% | [10] -17.4% | [11] -20.2% | [12] -27.8% | [16] -18.5%
